The record followed here is PubChem BioAssay AID1846 (The Scripps Research Institute Molecular Screening Center, 2009).

Values joined by “and” are separate entries in the source; they are usually repeats but may differ in a detail not shown here. Identical values can stand only once. About 1,500 (65%) of roughly 2,300 compounds were called active. Cut-off read from the data, not from the text of the source: active = inhibition above about 18%; inactive = the rest. The set was probably picked from earlier hits. Only a sample is shown. Where a structure was tested more than once in an assay, its records may differ in their call.

For this assay, the target named is Heat shock protein HSP 90-alpha (Homo sapiens) (UniProt P07900). The assay can be described thus: HSP90 inhibitors, confirmation, cell lysate, luminescence (AID 1846).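 Note: 0% = vehicle wells and 100% = reference inhibitor wells.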 The note with it: rabbit reticulocyte lysate, luciferase refolding luminescence, 3 h; at 5.9 µM; stronger effect = higher value.
What is called inhibition is the change of the read-out against control, counted positive when it falls. For `CC(C)Nc1ccc(-n2nc3ccccc3[n+]2[O-])cc1`, the inhibition is 51.6% (active).

For `Cc1ccc(C(=O)O/N=C(\N)c2ccccn2)cc1Cl`, the inhibition was 29.5% (active).

With `O=C(Nc1ccccc1)c1ccc2c(c1)OCCCO2`, the inhibition was 49.6% (active).

As for `Cc1cc(C(=O)COC(=O)C2CC2)c(C)n1-c1ccc(F)cc1`, the inhibition was 87.3% (active).

In the case of `O=C(CN1C(=O)c2ccccc2S1(=O)=O)N1CCc2ccccc21`, the inhibition is 46.1% (active).

On to `O=C(Nc1cccnc1)c1noc2c1CCCCC2`, for which the inhibition is 48% (active).

As for `CCN(CC)CCn1c(N)c(S(=O)(=O)c2ccccc2)c2nc3ccccc3nc21`, the inhibition was -3.4% (inactive).

In the case of `CCOc1ccc(-c2nnc(-c3ccco3)o2)cc1`, the inhibition is 60.3% (active).

Take `CSCCC(C(=O)NC1=NCCS1)N1C(=O)c2ccccc2C1=O` (stereo unspecified): the inhibition is -7.1% (inactive).

Consider `CCCCCc1ccc(-c2ccc(C(=O)O)cc2)nc1`, for which the inhibition is 72.4% (active).

`COc1cc(SC)ccc1C(=O)Nc1nc(C)cs1`: the inhibition was 94% (active).

Regarding `COc1ccc(C(=O)/C=C/Nc2ccccn2)cc1`, the inhibition was 96.8% (active).

Consider `CN(CCO)c1ccc(/C=N/Nc2nncc3ccccc23)cc1`, for which the inhibition was 91.8% (active).

For the compound `CCCCC(=O)Nc1nc(C)c(-c2csc(Nc3ccc(Cl)cc3)n2)s1`, the inhibition is 7.3% (inactive).

Regarding `O=C(Nc1ccccc1C(=O)O)c1ccc(N2C(=O)C3CC=CCC3C2=O)cc1` (stereo unspecified), the inhibition is 25.4% (active).

For the compound `CCCOc1ccc(C(=O)NCCc2ccccc2)cc1`, the inhibition was 49.2% (active).

Regarding `CCCCNC(=O)Nc1c(C)cc(SC#N)cc1C`, the inhibition is 4.17% (inactive).

For the compound `COc1cc(C(=O)NN(CCC#N)C2=NS(=O)(=O)c3ccccc32)cc(OC)c1OC`, the inhibition is -4.73% (inactive).

For `CN(C)c1ccc(-n2cccc2/C=N/n2cnnc2)cc1`, the inhibition is 45.9% (active).

`CC(C)(C)OC(=O)c1c(N)n(CCCN2CCCC2=O)c2nc3ccccc3nc12`: the inhibition was -5.73% (inactive).

For `Cc1ccc(C(=O)CSc2ccccc2C(=O)O)cc1`, the inhibition was 42.3% (active).

For the compound `COCc1cc(=O)[nH]c2cc(NC(=O)C(F)(F)F)c(C)cc12`, the inhibition was -8.2% (inactive).

For the compound `C=CCN1CCN(C(=O)CCCc2ccccc2)CC1`, the inhibition is 52.5% (active).

Consider `COC(=O)c1sc(NC(=O)c2csc3c2CCCC3)nc1C`, for which the inhibition was 12.5% (inactive).

In the case of `COC(=O)c1sc(NC(=O)c2ccc(OC)cc2OC)nc1C`, the inhibition was 67.3% (active).

`Cc1ccc(Nc2nc(-c3ccc(O)cc3O)cs2)nc1`: the inhibition was 0.63% (inactive).

Regarding `COc1ccc(/C=C/c2noc(-c3ccccc3OC(C)=O)n2)cc1`, the inhibition is 45.2% (active).

In the case of `CCCCOCCCNC(=O)c1ccccc1OCC`, the inhibition was -3.83% (inactive).

Turning to `COc1ccc(CNC(=O)/C(C#N)=C/c2cccc(OC)c2OC)cc1`, the inhibition is 18.9% (active).

As to `COc1ccc(-c2nc(-c3ccccc3)no2)c(OC)c1`, the inhibition was 84.8% (active).

Consider `COc1ccc(/C=N/Nc2ccccc2C(=O)O)cc1`, for which the inhibition was 29.5% (active).

Turning to `C/C(=N\NC(=S)NC1CCCCC1)c1ccc(C)o1`, the inhibition was 3.2% (inactive).

For the compound `COc1cc(CNC2CCCCC2)c(Br)cc1OC1CCCC1`, the inhibition is 5.53% (inactive).

On to `O=C1CCC([N+](=O)[O-])C(c2ccccc2Br)N1` (stereo unspecified), for which the inhibition was -5.63% (inactive).

On to `Clc1ccc2nc(CSc3ccccc3)cn2c1`, for which the inhibition was 57% (active).

Turning to `CCOC(=O)CNC(=O)c1nn(-c2cccc(OC)c2)c(=O)c2ccccc12`, the inhibition is -0.53% (inactive).

In the case of `CCOC(=O)C1=C(c2ccc(OC)cc2)C(=O)c2ccccc2C1=O`, the inhibition is 95.3% (active).

`Cc1ccc(-c2cn3cc(C)ccc3n2)cc1`: the inhibition was 90.3% (active).

As for `COc1ccc(-c2cn3ccc(C)cc3n2)cc1`, the inhibition is 83.5% (active).

As for `CCOc1ccc(C2NC(=S)NC3=C2CCc2ccccc23)cc1` (stereo unspecified), the inhibition is 28.4% (active).

`O=C(Nc1nc2ccccc2s1)c1ccc2c(c1)OCO2`: the inhibition was 57.7% (active).

Regarding `O=c1oc(/C=C/c2ccccc2)nc2ccccc12`, the inhibition is 33% (active).

As for `CCOC(=O)c1nc(C)n(-c2ccc(Cl)cc2Cl)n1`, the inhibition was 0.2% (inactive).

As for `Cc1ccc(-n2c(SCC(=O)Nc3ncc(Cl)cc3Cl)nc3ccccc32)cc1`, the inhibition is 14% (inactive).

With `c1ccc(-c2noc(-c3cccs3)n2)nc1`, the inhibition was 43.7% (active).

On to `CCOc1ccc(N/C=C/C(=O)c2ccccc2)cc1`, for which the inhibition is 75.5% (active).

For the compound `O=C(Cn1c[n+](CC(=O)c2ccc([N+](=O)[O-])cc2)cn1)c1ccc([N+](=O)[O-])cc1`, the inhibition was 3.57% (inactive) and 48.8% (active).

With `COc1cccc2c(C)c(C(=O)O)[nH]c12`, the inhibition was 56.9% (active).

On to `COc1ccc(Cl)cc1NC(=O)Cn1nc(-c2ccc(C)cc2)n(C)c1=S`, for which the inhibition is -3.4% (inactive).

Take `Cc1nnc(SCC(=O)N2c3ccccc3C(C)(c3ccc(Cl)cc3)CC2(C)C)s1` (stereo unspecified): the inhibition was 8.97% (inactive).

On to `CCc1nc(SCC(=O)Nc2ccccc2OC)n[nH]1`, for which the inhibition was 1.4% (inactive).

With `CC(C)c1nc2ccc(C(=O)O)cc2[nH]1`, the inhibition was 55.6% (active).

`Cc1csc(SCC(=O)Nc2sccc2C#N)n1`: the inhibition was 42.4% (active).

For the compound `Cc1nc2cc(NC(=O)Nc3cccc(F)c3)ccc2n1C`, the inhibition is 40.5% (active).

Turning to `Cc1ccsc1C(=O)OCC(=O)c1cc(C)n(CC2CCCO2)c1C` (stereo unspecified), the inhibition is 89.3% (active).

Regarding `CCOc1ccc(OCc2ccc(C(=O)N(C)c3ccccc3)o2)cc1`, the inhibition is 28.8% (active).

`Clc1cccc(N=C2NN=C(c3ccc4c(c3)OCCO4)CS2)c1`: the inhibition was 41.5% (active).

As to `COc1cc(NS(=O)(=O)c2ccc3ccccc3c2)c2ncccc2c1`, the inhibition is 10.9% (inactive).

For `COc1ccc(-n2nnnc2-c2nc3ccccc3s2)cc1`, the inhibition was 51.8% (active).

Regarding `CCOc1c(Br)cc(/C=C2\C(=O)N(CCC#N)N=C2C)cc1OC`, the inhibition was -11.9% (inactive).

As for `c1c2c(cc3sc(N4CCCCC4)nc13)OCCO2`, the inhibition was 81.9% (active).

Regarding `Cc1sc2nc(CSCC(=O)Nc3c(Cl)cccc3Cl)[nH]c(=O)c2c1C`, the inhibition was -4.2% (inactive).

`O=C(OC1CCOC1=O)c1ccc(-c2nc3ccccc3s2)s1` (stereo unspecified): the inhibition is 60.6% (active).

Regarding `Cc1cnc(NC(=O)c2ccccn2)s1`, the inhibition is 39.7% (active).

Turning to `COc1cccc(/C=C/c2ccc3ccccc3n2)c1OC(C)=O`, the inhibition was 72.3% (active).

As to `O=C(O)c1ccc(N=NN2CCOCC2)cc1`, the inhibition was -8.5% (inactive).
